Measured values reported in PubChem BioAssay (NCATS).
Records with an inconclusive call do not appear. A number with no mark means an inactive call. Active and inactive are the calls of the source. Unless noted, the call rests on the fitted dose curve; in most records, active means well fitted inhibition curve with a large enough effect; inconclusive means small, poorly fitted or top-dose-only effect; inactive means no such curve, though single readings can be large or run the other way.

Target: Atrial natriuretic peptide receptor 2 (Homo sapiens) (UniProt P20594)
Sequence (P20594 whole entry, looked up): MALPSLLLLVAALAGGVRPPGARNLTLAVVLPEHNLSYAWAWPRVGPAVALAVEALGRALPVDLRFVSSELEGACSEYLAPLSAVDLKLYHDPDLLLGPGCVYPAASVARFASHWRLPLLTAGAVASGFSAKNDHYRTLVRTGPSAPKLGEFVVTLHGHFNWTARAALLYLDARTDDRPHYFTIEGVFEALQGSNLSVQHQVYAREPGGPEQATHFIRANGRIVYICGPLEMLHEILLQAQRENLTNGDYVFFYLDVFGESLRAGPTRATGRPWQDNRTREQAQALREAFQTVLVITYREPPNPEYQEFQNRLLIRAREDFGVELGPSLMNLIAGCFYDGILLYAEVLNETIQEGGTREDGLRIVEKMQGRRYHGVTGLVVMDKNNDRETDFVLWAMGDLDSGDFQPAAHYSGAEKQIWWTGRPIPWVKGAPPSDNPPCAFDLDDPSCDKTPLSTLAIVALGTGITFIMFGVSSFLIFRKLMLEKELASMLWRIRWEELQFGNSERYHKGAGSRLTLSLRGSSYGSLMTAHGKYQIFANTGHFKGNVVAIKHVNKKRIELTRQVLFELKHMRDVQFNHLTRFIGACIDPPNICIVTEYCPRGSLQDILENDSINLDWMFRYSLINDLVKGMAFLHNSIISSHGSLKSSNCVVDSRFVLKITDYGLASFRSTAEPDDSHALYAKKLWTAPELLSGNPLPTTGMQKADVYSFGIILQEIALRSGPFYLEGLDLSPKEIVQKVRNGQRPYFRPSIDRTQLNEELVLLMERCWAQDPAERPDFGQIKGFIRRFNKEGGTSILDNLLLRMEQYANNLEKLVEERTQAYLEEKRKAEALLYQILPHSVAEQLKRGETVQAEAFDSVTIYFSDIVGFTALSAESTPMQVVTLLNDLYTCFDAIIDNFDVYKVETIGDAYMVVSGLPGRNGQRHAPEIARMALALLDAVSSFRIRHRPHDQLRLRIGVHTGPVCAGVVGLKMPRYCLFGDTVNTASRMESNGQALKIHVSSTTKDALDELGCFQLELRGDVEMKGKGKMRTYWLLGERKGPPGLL
Test: Natriuretic polypeptide receptor (hNpr2) antagonism - Pilot subtype selectivity assay (AID 1347050; calls by dose curve; further: potency means the concentration at half of the fitted maximal effect; on activity change, negative = inhibition: on the % scale 0 is the no-effect control and ±100 the full control effect)
Settings: NPR2-expressing cells, cGMP antagonist-mode read-out; series mostly up to 38.3 µM; activity change, negative = inhibition: at the top concentration
How it was run: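 cGMP-sensor HEK293/hNpr2 cells; 2% GloSensor reagent 2 h RT; compounds 30 min; baseline luminescence read; 1 nM hNppC agonist 20 min RT; final luminescence read by CCD camera. Antagonism = reduced post-agonist signal.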

| SMILES | activity change, negative = inhibition | Potency |
| --- | --- | --- |
| Nc1nc(OCc2ccccc2)c2[nH]cnc2n1 | -3.82% |  |
| CCN(CC)C(=S)SSC(=S)N(CC)CC |  | 5.21 µM (active) |
| O=c1ccc2ccc(O)c(O)c2o1 | 0.98% |  |
| CCOC(=O)C(C)Oc1cccc2c(=O)n(CC(=O)Nc3ccc4c(c3)OCCO4)ccc12 (stereo unspecified) | 1.83% |  |

System: not listed separately
Test: NS1 protein of Zika virus - qHTS assay to identify small molecule inhibitors in human HEK 293 cells (AID 1347053); further: nearly all actives have a fitted effect of over 55% in size; further: potency means the concentration at half of the fitted maximal effect;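 on activity change, negative = inhibition: plate controls were infected untreated cells for no effect and uninfected cells for full effect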
Settings: HEK293 ZIKV MR766 infection, NS1 TR-FRET, 24 h; series mostly up to 46.1 µM; activity change, negative = inhibition: at the top concentration
How it was run: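 Following 20 h seeding, HEK 293 cells took compound, then 1 h later ZIKV MR766 (MOI = 0.5). Incubation ran 24 h at 37 C before TR-FRET detection of NS1; a drop in signal indicates inhibition.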

| SMILES | Potency | activity change, negative = inhibition |
| --- | --- | --- |
| O=c1c(O)c(-c2cc(O)c(O)c(O)c2)oc2cc(O)cc(O)c12 | inactive |  |
| CN(C)C(=O)[C@H](O)[C@H](Cc1ccccc1)NC(=O)c1cc2cc(Cl)ccc2[nH]1 | inactive |  |
| Nc1ccn([C@@H]2O[C@H](CO)[C@@H](O)C2O)c(=O)n1 (stereo partly specified) |  | 0.973% |
| O=C(O)c1cccnc1Nc1cccc(C(F)(F)F)c1 | inactive |  |
| CNC[C@H](O)c1ccc(O)c(O)c1 | inactive |  |
| OC(CN1CCN(c2cccc(Cl)c2)CC1)C(c1ccccc1)c1ccccc1 (stereo unspecified) |  | 3.35% |
| O=C(CCc1ccc(O)cc1)c1c(O)cc(O)cc1O | inactive |  |
| O=C1NC(=O)C(c2ccccc2[N+](=O)[O-])=C1Nc1ccc(O)c(Cl)c1 | inactive |  |
| Cc1cc(O)c2c(c1)C(=O)c1cc(O)cc(O)c1C2=O | inactive |  |
| COc1cc2nc(N3CCN(C(=O)C4CCCO4)CC3)nc(N)c2cc1OC (stereo unspecified) | inactive |  |
| C[C@@H](N)C1CCC(C(=O)Nc2ccncc2)CC1 (stereo partly specified) | inactive |  |
| CN(C)CCCC1(c2ccc(F)cc2)OCc2cc(C#N)ccc21 (stereo unspecified) | inactive |  |
| O=c1c(O)c(-c2ccc(O)cc2O)oc2cc(O)cc(O)c12 | inactive |  |
| CCOC(=O)C1=C(O)C(=O)N(Cc2ccccc2)C1 | inactive |  |
| COc1cc2c(cc1OC)C1CC(=O)C(CC(C)C)CN1CC2 (stereo unspecified) |  | 4.15% |
| Clc1ccc2c(N3CCN(CCCN4CCN(c5ccnc6cc(Cl)ccc56)CC4)CC3)ccnc2c1 | inactive |  |
| CC(C)c1ccc2c(c1)c(SC(C)(C)C)c(CC(C)(C)C(=O)O)n2Cc1ccc(Cl)cc1 |  | 0.122% |
| NCCCCNCCCN | inactive |  |
| NC(=NCc1ccccc1)NC(=O)c1nc(Cl)c(N)nc1N | inactive |  |
| Oc1ccc2ccccc2c1SSc1c(O)ccc2ccccc12 | inactive |  |

| SMILES | Potency | activity change, negative = inhibition |
| --- | --- | --- |
| CC1(C)C(=O)N(CCN2CCC(C(=O)c3ccc(F)cc3)CC2)c2ccccc21 | inactive |  |
| Cc1cccc(-c2[nH]ncc2-c2ccc3ncccc3n2)n1 | inactive |  |
| O=C1c2c(O)cc(O)cc2OC(c2ccc(O)c(O)c2)C1O (stereo unspecified) | inactive |  |
| c1cnc2cc3c(cc2n1)C1CNCC3C1 | inactive |  |
| Cc1c(OCC(F)(F)F)ccnc1CS(=O)c1nc2ccccc2[nH]1 (stereo unspecified) | inactive |  |
| O=c1cc(N2CCOCC2)oc2c(-c3ccccc3)cccc12 | inactive |  |
| CC1(C)NC(=O)N(c2ccc([N+](=O)[O-])c(C(F)(F)F)c2)C1=O | inactive |  |
| CC(=O)O[C@H]1C(=O)[C@@]2(C)C([C@H](OC(=O)c3ccccc3)[C@]3(O)C[C@H](OC(=O)[C@H](O)[C@@H](NC(=O)c4ccccc4)c4ccccc4)C(C)=C1C3(C)C)[C@]1(OC(C)=O)CO[C@@H]1C[C@@H]2O (stereo partly specified) | 0.0066 µM (active) |  |
| Oc1ccc(-c2nc(-c3ccc(F)cc3)c(-c3ccncc3)[nH]2)cc1 | inactive |  |
| C[C@H](Cc1ccc(O)c(O)c1)[C@@H](C)Cc1ccc(O)c(O)c1 |  | -1.13% |
| O=C1c2ccccc2-c2n[nH]c3cccc1c23 | inactive |  |
| O=C(c1ccccc1)c1ccc2n1CCC2C(=O)O (stereo unspecified) | inactive |  |
| COc1ccccc1N1CCN(CCN(C(=O)C2CCCCC2)c2ccccn2)CC1 | inactive |  |
| COc1ccc2cc([C@H](C)C(=O)O)ccc2c1 | inactive |  |
| Nc1nc(OCc2ccccc2)c2[nH]cnc2n1 |  | 4.62% |
| CCN(CC)C(=S)SSC(=S)N(CC)CC | 8.33 µM (active) |  |
| O=c1ccc2ccc(O)c(O)c2o1 | inactive |  |
| Cc1cccc(C#Cc2ccccc2)n1 | inactive |  |
| CCOC(=O)C(C)Oc1cccc2c(=O)n(CC(=O)Nc3ccc4c(c3)OCCO4)ccc12 (stereo unspecified) | inactive |  |

Target: Tyrosine-protein phosphatase non-receptor type substrate 1 (Homo sapiens) + Leukocyte surface antigen CD47 (Homo sapiens) (UniProt P78324+Q08722)
Sequence (P78324 whole entry, looked up): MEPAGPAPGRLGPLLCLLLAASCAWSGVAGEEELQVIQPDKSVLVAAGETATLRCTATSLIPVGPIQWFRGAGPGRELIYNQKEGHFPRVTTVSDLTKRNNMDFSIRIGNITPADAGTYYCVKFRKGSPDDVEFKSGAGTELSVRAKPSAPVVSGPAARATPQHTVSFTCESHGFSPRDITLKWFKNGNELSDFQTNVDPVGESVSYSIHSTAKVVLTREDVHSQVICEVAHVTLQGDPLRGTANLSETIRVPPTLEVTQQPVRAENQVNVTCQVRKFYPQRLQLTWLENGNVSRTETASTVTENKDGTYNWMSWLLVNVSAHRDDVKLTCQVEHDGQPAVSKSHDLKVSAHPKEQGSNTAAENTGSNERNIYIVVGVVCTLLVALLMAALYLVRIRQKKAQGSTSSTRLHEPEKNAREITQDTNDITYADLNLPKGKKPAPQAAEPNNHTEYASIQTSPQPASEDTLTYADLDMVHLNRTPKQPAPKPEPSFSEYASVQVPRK
Sequence (Q08722 whole entry, looked up): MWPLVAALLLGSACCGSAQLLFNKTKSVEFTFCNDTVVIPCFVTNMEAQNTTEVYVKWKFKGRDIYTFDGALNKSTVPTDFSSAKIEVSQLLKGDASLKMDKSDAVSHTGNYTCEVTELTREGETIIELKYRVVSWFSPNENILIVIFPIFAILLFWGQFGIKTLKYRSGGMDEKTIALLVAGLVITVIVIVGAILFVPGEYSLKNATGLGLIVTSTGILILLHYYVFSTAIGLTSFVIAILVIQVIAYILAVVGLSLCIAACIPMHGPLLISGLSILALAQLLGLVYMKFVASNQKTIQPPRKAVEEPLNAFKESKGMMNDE
Test: CD47-SIRPalpha protein protein interaction - LANCE assay qHTS validation (AID 1347057; active means well fitted curve in the direction sought with a large enough effect in the signal ratio, with a control signal flat, not every such curve was filed as active; the % refers to the signal ratio; further: 0% is about no effect)
Settings: Recombinant CD47-His / biotin-SIRPalpha, TR-FRET ratio; series mostly up to 38.3 µM; activity change, negative = inhibition: at the top concentration
How it was run: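 First, His-tagged CD47 and Eu-labelled anti-His antibody met the compound for 30 min; next, site-specifically biotinylated SIRPalpha was added for 30 min; finally streptavidin-APC was added before reading the TR-FRET ratio.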

| SMILES | activity change, negative = inhibition |
| --- | --- |
| O=c1c(O)c(-c2cc(O)c(O)c(O)c2)oc2cc(O)cc(O)c12 | 1.04% |
| CN(C)C(=O)[C@H](O)[C@H](Cc1ccccc1)NC(=O)c1cc2cc(Cl)ccc2[nH]1 | -0.352% |
| O=C(O)c1cccnc1Nc1cccc(C(F)(F)F)c1 | 0.082% |
| CNC[C@H](O)c1ccc(O)c(O)c1 | -0.382% |
| O=C(CCc1ccc(O)cc1)c1c(O)cc(O)cc1O | -0.484% |
| O=C1NC(=O)C(c2ccccc2[N+](=O)[O-])=C1Nc1ccc(O)c(Cl)c1 | -0.389% |
| Cc1cc(O)c2c(c1)C(=O)c1cc(O)cc(O)c1C2=O | 0.616% |
| C[C@@H](N)C1CCC(C(=O)Nc2ccncc2)CC1 (stereo partly specified) | 0.879% |
| CN(C)CCCC1(c2ccc(F)cc2)OCc2cc(C#N)ccc21 (stereo unspecified) | 1.55% |
| CCOC(=O)C1=C(O)C(=O)N(Cc2ccccc2)C1 | 2.02% |
| COc1cc2c(cc1OC)C1CC(=O)C(CC(C)C)CN1CC2 (stereo unspecified) | -0.671% |
| Clc1ccc2c(N3CCN(CCCN4CCN(c5ccnc6cc(Cl)ccc56)CC4)CC3)ccnc2c1 | 0.923% |
| CC(C)c1ccc2c(c1)c(SC(C)(C)C)c(CC(C)(C)C(=O)O)n2Cc1ccc(Cl)cc1 | 0.704% |
| NCCCCNCCCN | 2.4% |
| NC(=NCc1ccccc1)NC(=O)c1nc(Cl)c(N)nc1N | 0.766% |
| Oc1ccc2ccccc2c1SSc1c(O)ccc2ccccc12 | -0.351% |
| CC1(C)C(=O)N(CCN2CCC(C(=O)c3ccc(F)cc3)CC2)c2ccccc21 | 2.62% |

| SMILES | activity change, negative = inhibition |
| --- | --- |
| Cc1cccc(-c2[nH]ncc2-c2ccc3ncccc3n2)n1 | -0.22% |
| O=C1c2c(O)cc(O)cc2OC(c2ccc(O)c(O)c2)C1O (stereo unspecified) | 0.0199% |
| c1cnc2cc3c(cc2n1)C1CNCC3C1 | 2.22% |
| Cc1c(OCC(F)(F)F)ccnc1CS(=O)c1nc2ccccc2[nH]1 (stereo unspecified) | -1.03% |
| O=c1cc(N2CCOCC2)oc2c(-c3ccccc3)cccc12 | -0.044% |
| CC1(C)NC(=O)N(c2ccc([N+](=O)[O-])c(C(F)(F)F)c2)C1=O | -0.506% |
| Oc1ccc(-c2nc(-c3ccc(F)cc3)c(-c3ccncc3)[nH]2)cc1 | 0.591% |
| C[C@H](Cc1ccc(O)c(O)c1)[C@@H](C)Cc1ccc(O)c(O)c1 | 4.1% |
| O=C(c1ccccc1)c1ccc2n1CCC2C(=O)O (stereo unspecified) | 1.15% |
| COc1ccccc1N1CCN(CCN(C(=O)C2CCCCC2)c2ccccn2)CC1 | 2.05% |
| COc1ccc2cc([C@H](C)C(=O)O)ccc2c1 | -0.132% |
| Nc1nc(OCc2ccccc2)c2[nH]cnc2n1 | -0.282% |
| CCN(CC)C(=S)SSC(=S)N(CC)CC | 0.234% |
| O=c1ccc2ccc(O)c(O)c2o1 | -0.44% |
| Cc1cccc(C#Cc2ccccc2)n1 | 0.222% |
| CCOC(=O)C(C)Oc1cccc2c(=O)n(CC(=O)Nc3ccc4c(c3)OCCO4)ccc12 (stereo unspecified) | 1.68% |
